In PubChem BioAssay (Tox21):
Inconclusive results are not listed. A call without a number means that no potency is given here. Activity calls are given as the source filed them. Calls follow the shape of the dose curve; as a rule, active = well fitted curve in the direction sought with a large enough effect in the repeat runs; inconclusive = weak or mixed curves; inactive = no such curve, though single readings can be large; an effect the other way counts as inactive or inconclusive.

test system: not listed separately; assay: qHTS assay to identify small molecule antagonists of the androgen receptor (AR) signaling pathway using the MDA cell line in the presence of 0.5 nM R1881 - cell viability counter screen (AID 1259242); details: MDA-kb2 viability, CellTiter-Fluor protease fluorescence, 16 h; series mostly up to 92.4 µM; also: nearly all actives have a fitted effect of over 45% in size
Procedure, shortened: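 qHTS format. MDA-kb2 (MMTV-luc, AR/GR responsive) + cpd + 0.5 nM R1881 final, 16 hr 37C/0% CO2 → CellTiter-Fluor 30 min → fluorescence intensity.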

| SMILES | Potency |
| --- | --- |
| Cc1cc(CC(=O)O)n(C)c1C(=O)c1ccc(Cl)cc1 | inactive |
| Cc1ccccc1C=O | inactive |
| C[n+]1ccn(CCO)c1 | inactive |
| C1CCCNCC1 | inactive |
| NCCNCCNCCN | inactive |
| COC(=O)/C=C\C(=O)OC | inactive |
| C=CC(=O)NCOCCCC | inactive |
| CS(=O)(=O)c1ccc(Cl)cc1 | inactive |
| NC1CCCCC1N (stereo not given) | inactive |
| CC(C)=CCC/C(C)=C/C=O | inactive |
| O=C(NCC1CCCCN1)c1cc(OCC(F)(F)F)ccc1OCC(F)(F)F (stereo not given) | inactive |
| CCCCCNCCCCC | inactive |
| Cc1ccc(C)c(S(=O)(=O)O)c1 | inactive |
| C=C(CC(=O)O)C(=O)O | inactive |
| CCn1cc(C(=O)O)c(=O)c2cc3c(cc21)OCO3 | inactive |
| C=C1C[C@]23C[C@@]1(O)CC[C@H]2[C@@]12C=C[C@H](O)[C@@](C)(C(=O)O1)[C@H]2[C@@H]3C(=O)O | inactive |
| CC(=O)OCc1ccc2c(c1)OCO2 | inactive |

| SMILES | Potency |
| --- | --- |
| CCCOC(=O)NCCCN(C)C | inactive |
| CN1Cc2c(N)cccc2C(c2ccccc2)C1 (stereo not given) | inactive |
| O=c1n(CCCN2CCN(c3cccc(Cl)c3)CC2)nc2ccccn12 | inactive |
| NC(N)=S | inactive |
| COC(=O)OC | inactive |
| CC1(C)C(=O)N(Cl)C(=O)N1Cl | inactive |
| CC(C)(C)NC[C@H](O)COc1nsnc1N1CCOCC1 | inactive |
| Cc1cccc(C)c1[N+](=O)[O-] | inactive |
| CC(CN1c2ccccc2Sc2ccccc21)N(C)C (stereo not given) | inactive |
| O=C(c1ccccc1)c1ccc(O)c(O)c1O | inactive |
| O=C1OC(=O)c2c(Cl)c(Cl)c(Cl)c(Cl)c21 | inactive |
| OCc1ccc(Cl)cc1Cl | inactive |
| O=C1O[C@H]([C@H](O)CO)C(O)=C1O | inactive |
| OCCOCCOCCOCCOCCO | inactive |
| CCN(CC)CCNC(=O)c1ccc(N)cc1 | inactive |
| COCN(COC)c1nc(N(COC)COC)nc(N(COC)COC)n1 | inactive |
| CC(=O)OCCC(C)C | inactive |

target: Androgen receptor (Homo sapiens) (UniProt P10275); assay: qHTS assay to identify small molecule antagonists of the androgen receptor (AR) signaling pathway using the MDA cell line in the presence of 0.5 nM R1881 (AID 1259243); details: MDA-kb2 MMTV-luciferase, R1881 0.5 nM, 16 h; series mostly up to 92.4 µM; also: nearly all actives have a fitted effect of over 50% in size
Sequence (P10275 whole entry, looked up): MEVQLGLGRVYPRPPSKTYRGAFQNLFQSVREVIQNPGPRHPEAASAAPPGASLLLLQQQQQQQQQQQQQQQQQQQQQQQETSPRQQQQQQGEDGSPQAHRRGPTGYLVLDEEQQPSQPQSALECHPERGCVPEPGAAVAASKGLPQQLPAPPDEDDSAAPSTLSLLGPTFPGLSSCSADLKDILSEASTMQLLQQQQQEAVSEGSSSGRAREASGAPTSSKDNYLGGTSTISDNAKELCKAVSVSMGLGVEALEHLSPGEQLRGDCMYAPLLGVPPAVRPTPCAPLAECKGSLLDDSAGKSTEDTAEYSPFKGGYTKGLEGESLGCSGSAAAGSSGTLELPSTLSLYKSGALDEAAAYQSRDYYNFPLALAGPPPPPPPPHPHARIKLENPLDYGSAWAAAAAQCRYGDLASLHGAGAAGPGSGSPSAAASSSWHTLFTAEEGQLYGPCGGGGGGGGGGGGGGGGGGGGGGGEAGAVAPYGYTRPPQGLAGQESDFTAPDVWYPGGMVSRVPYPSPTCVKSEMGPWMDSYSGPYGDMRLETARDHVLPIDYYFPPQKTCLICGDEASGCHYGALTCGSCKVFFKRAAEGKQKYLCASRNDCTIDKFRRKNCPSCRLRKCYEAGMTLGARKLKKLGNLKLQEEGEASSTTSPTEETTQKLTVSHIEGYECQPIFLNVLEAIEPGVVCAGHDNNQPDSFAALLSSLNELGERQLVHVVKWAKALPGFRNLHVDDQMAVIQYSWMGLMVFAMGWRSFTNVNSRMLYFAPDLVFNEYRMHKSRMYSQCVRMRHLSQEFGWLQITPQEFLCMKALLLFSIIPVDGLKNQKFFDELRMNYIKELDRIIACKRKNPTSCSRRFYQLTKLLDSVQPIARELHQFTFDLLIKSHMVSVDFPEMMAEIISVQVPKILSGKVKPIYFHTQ
Procedure, shortened: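 Antagonist mode quantitative HTS in MDA-kb2 MMTV-luciferase cells, agonist R1881 at 0.5 nM final, 16 hr exposure at 37C and 0% CO2, luminescent detection.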

| SMILES | Potency |
| --- | --- |
| CCCN(CCC)C(=O)SCC | inactive |
| OCC(O)CS (stereo not given) | inactive |
| Cc1ccccc1Cl | inactive |
| CC(C)(CO)CO | inactive |

target: Estrogen receptor (Homo sapiens) (UniProt P03372); assay: qHTS assay to identify small molecule antagonists of the estrogen receptor alpha (ER-alpha) signaling pathway using the BG1 cell line in the presence of 0.1 nM 17-beta-estradiol (AID 1259244); details: VM7Luc4E2 (BG1) ERE-luciferase, antagonist mode, 0.1 nM E2, 22 h; series mostly up to 92.4 µM; also: nearly all actives have a fitted effect of over 50% in size
Sequence (P03372 whole entry, looked up): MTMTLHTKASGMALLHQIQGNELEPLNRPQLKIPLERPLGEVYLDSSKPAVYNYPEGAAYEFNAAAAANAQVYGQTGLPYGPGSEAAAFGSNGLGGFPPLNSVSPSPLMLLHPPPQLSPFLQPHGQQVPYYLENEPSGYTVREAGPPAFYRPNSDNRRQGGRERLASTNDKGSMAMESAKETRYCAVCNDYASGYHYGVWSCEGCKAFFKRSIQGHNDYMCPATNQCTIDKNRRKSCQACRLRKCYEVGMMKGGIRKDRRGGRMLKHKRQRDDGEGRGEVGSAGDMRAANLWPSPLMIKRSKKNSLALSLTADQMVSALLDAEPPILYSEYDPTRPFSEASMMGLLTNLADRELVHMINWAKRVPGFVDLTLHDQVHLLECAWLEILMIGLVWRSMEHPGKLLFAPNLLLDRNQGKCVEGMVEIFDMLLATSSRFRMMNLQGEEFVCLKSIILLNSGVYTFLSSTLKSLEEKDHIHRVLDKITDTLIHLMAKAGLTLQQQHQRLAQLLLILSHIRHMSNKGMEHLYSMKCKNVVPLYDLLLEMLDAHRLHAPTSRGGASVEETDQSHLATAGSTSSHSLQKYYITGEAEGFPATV
Procedure, shortened: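 Reporter is a stably transfected luciferase under four estrogen responsive elements in VM7Luc4E2 cells expressing native full-length ER-alpha; inhibition of 0.1 nM (final) 17beta-estradiol-driven signal over 22 h is read by luminescence.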

| SMILES | Potency |
| --- | --- |
| Cc1ccccc1C=O | inactive |
| CCCN(CCC)C(=O)SCC | inactive |
| C1CCCNCC1 | inactive |
| C=CC(=O)NCOCCCC | inactive |
| OCC(O)CS (stereo not given) | inactive |
| CC(C)=CCC/C(C)=C/C=O | inactive |
| Cc1ccccc1Cl | inactive |
| NC(N)=S | inactive |
| CC(C)(CO)CO | inactive |
| CC1(C)C(=O)N(Cl)C(=O)N1Cl | inactive |
| O=C(c1ccccc1)c1ccc(O)c(O)c1O | inactive |
| COCN(COC)c1nc(N(COC)COC)nc(N(COC)COC)n1 | inactive |
